{
  "source": "PubChem BioAssay (EPA / NIEHS)",
  "note": "Records with an inconclusive call do not appear. Active and inactive are the calls of the source. The calls were made as follows, unless noted: active = hit-call score of the fitted dose curve at least 0.9, where 1 is the maximum; inconclusive = response in the unintended direction; inactive = score below 0.9.",
  "data": [
    {"system": "not listed separately", "assay": "ATG_M_32_TRANS: Attagene TRANS-FACTORIAL HepG2 Assay for M32 Transcription Factor (Internal Marker) (AID 2282984);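 also: transcript level of a background control reporter unit measured by RT-PCR and capillary electrophoresis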", "details": "HepG2 Attagene TRANS M32 internal marker reporter", "in_short": "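Read-out: fluorescent reporter cDNA fragments resolved by capillary electrophoresis after RT-PCR of total RNA. Transfected HepG2 cells were exposed to chemical for 24 h. Activity scored in the positive direction relative to DMSO.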", "values": [
      {"smiles": "FC(F)(F)C(F)(C(F)(F)F)C(F)(F)C(F)(F)CC1CO1", "note": "(stereo unspecified)", "outcome": "inactive"},
      {"smiles": "CCOP(=S)(OCC)SCSc1ccc(Cl)cc1", "outcome": "inactive"},
      {"smiles": "c1nc[nH]n1", "outcome": "inactive"},
      {"smiles": "Clc1ccc(Oc2ccccc2)cc1", "outcome": "inactive"},
      {"smiles": "c1cc2c3c(cccc3c1)CC2", "outcome": "inactive"},
      {"smiles": "CCN(CC)C1CCCCC1", "outcome": "inactive"},
      {"smiles": "CCCCC(CC)COP(=O)(Oc1ccccc1)Oc1ccccc1", "note": "(stereo unspecified)", "outcome": "inactive"},
      {"smiles": "CCOc1ccc(C(C)(C)COCc2cccc(Oc3ccccc3)c2)cc1", "outcome": "inactive"},
      {"smiles": "CCCCN(CC)C(=O)SCCC", "outcome": "inactive"},
      {"smiles": "Cc1cccc(N)c1", "outcome": "inactive"},
      {"smiles": "CC(C)(C)c1ccc(O)cc1", "outcome": "inactive"},
      {"smiles": "Nc1ccc(Sc2ccc(N)cc2)cc1", "outcome": "inactive"},
      {"smiles": "O=C(O)C1C(C(=O)O)C2(Cl)C(Cl)=C(Cl)C1(Cl)C2(Cl)Cl", "note": "(stereo unspecified)", "outcome": "inactive"},
      {"smiles": "Nc1cc2c3c(c1)C(c1ccccc1)=N[C@@H](NC(=O)c1cccnc1)C(=O)N3CC2", "outcome": "inactive"},
      {"smiles": "OCC1CO1", "note": "(stereo unspecified)", "outcome": "inactive"},
      {"smiles": "c1ccc(OP(Oc2ccccc2)Oc2ccccc2)cc1", "outcome": "inactive"},
      {"smiles": "CCOS(=O)(=O)OCC", "outcome": "inactive"},
      {"smiles": "ClC1=C(Cl)C2(Cl)C3C(Cl)C(Cl)CC3C1(Cl)C2(Cl)Cl", "note": "(stereo unspecified)", "outcome": "inactive"},
      {"smiles": "CC(Cl)(Cl)C(=O)O", "outcome": "inactive"},
      {"smiles": "OCC(F)(F)OC(F)(F)C(F)(F)OC(F)(F)CO", "outcome": "inactive"},
      {"smiles": "CC(Cl)CN(C)C", "note": "(stereo unspecified)", "outcome": "inactive"},
      {"smiles": "Oc1ccc(I)cc1", "outcome": "inactive"},
      {"smiles": "N#C/C=C/c1ccccc1", "outcome": "inactive"},
      {"smiles": "CO/N=C(/C(=O)OC)c1ccccc1COc1ccccc1C", "outcome": "inactive"},
      {"smiles": "O=C(O)C(F)(F)OC(F)(F)C(F)(F)OC(F)(F)C(=O)O", "outcome": "inactive"},
      {"smiles": "O=C(O)C=CC(F)(C(F)(F)F)C(F)(F)F", "outcome": "inactive"}
    ]},
    {"biological_target": "Nuclear receptor subfamily 4 group A member 2 (Homo sapiens) (UniProt P43354)", "sequence (P43354 whole entry, looked up, the tested form may be a part)": "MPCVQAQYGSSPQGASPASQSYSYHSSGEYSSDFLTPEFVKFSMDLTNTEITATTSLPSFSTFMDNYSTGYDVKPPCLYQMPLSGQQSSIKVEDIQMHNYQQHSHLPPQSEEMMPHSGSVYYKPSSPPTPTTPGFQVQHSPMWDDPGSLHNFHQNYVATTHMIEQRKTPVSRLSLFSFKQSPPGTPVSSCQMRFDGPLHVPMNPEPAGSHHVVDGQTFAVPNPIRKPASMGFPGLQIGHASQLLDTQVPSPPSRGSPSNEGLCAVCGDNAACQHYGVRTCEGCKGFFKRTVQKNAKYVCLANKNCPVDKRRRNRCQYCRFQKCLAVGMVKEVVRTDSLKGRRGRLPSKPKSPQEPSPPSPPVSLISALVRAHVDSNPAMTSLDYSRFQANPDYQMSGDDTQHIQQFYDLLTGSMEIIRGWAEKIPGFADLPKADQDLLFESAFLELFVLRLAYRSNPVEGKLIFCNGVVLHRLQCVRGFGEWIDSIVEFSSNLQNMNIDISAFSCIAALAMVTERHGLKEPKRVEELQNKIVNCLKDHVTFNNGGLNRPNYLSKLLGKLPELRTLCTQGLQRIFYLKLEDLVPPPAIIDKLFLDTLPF", "assay": "ATG_NURR1_TRANS: Attagene TRANS-FACTORIAL HepG2 Assay for human Nuclear Receptor Related Protein 1 (NURR1) (AID 2282985)", "details": "HepG2 Attagene TRANS reporter, mRNA readout", "in_short": "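Read-out: reporter mRNA induction by RT-PCR plus capillary electrophoresis with fluorescence detection, after 24 h dosing of transfected HepG2 cells. Exogenous NR-Gal4 chimera activity drives GAL4-UAS reporter; activity fitted upward versus DMSO.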", "values": [
      {"smiles": "CCN(CC)c1ccccc1", "outcome": "inactive"},
      {"smiles": "CCOP(=S)(OCC)SCSc1ccc(Cl)cc1", "outcome": "inactive"},
      {"smiles": "c1nc[nH]n1", "outcome": "inactive"},
      {"smiles": "Clc1ccc(Oc2ccccc2)cc1", "outcome": "inactive"},
      {"smiles": "CCCCC(CC)COP(=O)(Oc1ccccc1)Oc1ccccc1", "note": "(stereo unspecified)", "AC50": "21.8 µM (active)"},
      {"smiles": "CCOc1ccc(C(C)(C)COCc2cccc(Oc3ccccc3)c2)cc1", "outcome": "inactive"},
      {"smiles": "COP(=O)(O)OC", "outcome": "inactive"},
      {"smiles": "Nc1ccc(Sc2ccc(N)cc2)cc1", "outcome": "inactive"},
      {"smiles": "Nc1cc2c3c(c1)C(c1ccccc1)=N[C@@H](NC(=O)c1cccnc1)C(=O)N3CC2", "outcome": "inactive"},
      {"smiles": "CCOP(=S)(OCC)SCSCC", "outcome": "inactive"},
      {"smiles": "CC(Cl)(Cl)C(=O)O", "outcome": "inactive"},
      {"smiles": "OCC(F)(F)OC(F)(F)C(F)(F)OC(F)(F)CO", "outcome": "inactive"},
      {"smiles": "CCCN(CCC)c1c([N+](=O)[O-])cc(C(C)C)cc1[N+](=O)[O-]", "outcome": "inactive"},
      {"smiles": "C=CC(=O)OCC(CC)(COC(=O)C=C)COC(=O)C=C", "outcome": "inactive"},
      {"smiles": "Oc1ccc(I)cc1", "outcome": "inactive"},
      {"smiles": "N#C/C=C/c1ccccc1", "outcome": "inactive"},
      {"smiles": "CC1(C)CN=C(NN=C(/C=C/c2ccc(C(F)(F)F)cc2)/C=C/c2ccc(C(F)(F)F)cc2)NC1", "outcome": "inactive"},
      {"smiles": "[N-]=[N+]=[N-]", "outcome": "inactive"},
      {"smiles": "CCCCc1ccccc1", "outcome": "inactive"},
      {"smiles": "ClC(Cl)(Cl)c1ccccc1", "outcome": "inactive"},
      {"smiles": "CSC(C)(C)C=NO", "outcome": "inactive"}
    ]},
    {"biological_target": "Transcriptional activator Myb (Homo sapiens) (UniProt P10242)", "sequence (P10242 whole entry, looked up)": "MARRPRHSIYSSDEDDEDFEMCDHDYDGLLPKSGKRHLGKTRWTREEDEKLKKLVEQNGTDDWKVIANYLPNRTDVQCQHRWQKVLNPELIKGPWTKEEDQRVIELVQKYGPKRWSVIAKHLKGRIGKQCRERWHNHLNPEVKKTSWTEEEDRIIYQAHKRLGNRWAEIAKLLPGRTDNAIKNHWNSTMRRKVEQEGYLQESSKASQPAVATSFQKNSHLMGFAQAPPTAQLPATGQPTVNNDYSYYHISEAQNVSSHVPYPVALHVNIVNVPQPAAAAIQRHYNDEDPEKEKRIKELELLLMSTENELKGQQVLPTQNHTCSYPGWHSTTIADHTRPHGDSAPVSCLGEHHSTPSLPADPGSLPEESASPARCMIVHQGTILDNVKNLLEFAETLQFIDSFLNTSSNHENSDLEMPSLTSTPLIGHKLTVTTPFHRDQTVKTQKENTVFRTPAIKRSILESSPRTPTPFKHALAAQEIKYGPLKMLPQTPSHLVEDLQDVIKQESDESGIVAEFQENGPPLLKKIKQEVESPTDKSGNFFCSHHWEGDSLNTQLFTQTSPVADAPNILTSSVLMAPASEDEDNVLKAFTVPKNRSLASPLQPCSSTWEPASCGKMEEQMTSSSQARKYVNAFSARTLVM", "assay": "ATG_Myb_CIS: Attagene CIS-FACTORIAL HepG2 Assay for human Myeloblastosis (Myb) Proto-Oncogene Transcription Factor (AID 2282986; active = hit-call score of the fitted dose curve at least 0.9, where 1 is the maximum; inactive = score below 0.9)", "details": "HepG2 Attagene CIS-FACTORIAL Myb reporter transcription; actives raise or lower the signal", "in_short": "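Transiently transfected HepG2 cells carrying a multiplexed cis-promoter reporter set report endogenous Myb activity after 24 h compound exposure. Reporter mRNA is read by RT-PCR with capillary electrophoresis of fluorescent products, fitted bidirectionally against DMSO.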", "values": [
      {"smiles": "CCN(CC)c1ccccc1", "outcome": "inactive"},
      {"smiles": "FC(F)(F)C(F)(C(F)(F)F)C(F)(F)C(F)(F)CC1CO1", "note": "(stereo unspecified)", "outcome": "inactive"},
      {"smiles": "CCOP(=S)(OCC)SCSc1ccc(Cl)cc1", "outcome": "inactive"},
      {"smiles": "c1nc[nH]n1", "outcome": "inactive"},
      {"smiles": "Clc1ccc(Oc2ccccc2)cc1", "outcome": "inactive"},
      {"smiles": "c1cc2c3c(cccc3c1)CC2", "outcome": "inactive"},
      {"smiles": "CCN(CC)C1CCCCC1", "outcome": "inactive"},
      {"smiles": "Cc1cc(C)c(C(=O)P(=O)(c2ccccc2)c2ccccc2)c(C)c1", "AC50": "62.4 µM (active)"},
      {"smiles": "CCCCC(CC)COP(=O)(Oc1ccccc1)Oc1ccccc1", "note": "(stereo unspecified)", "AC50": "143 µM (active)"},
      {"smiles": "CCOc1ccc(C(C)(C)COCc2cccc(Oc3ccccc3)c2)cc1", "outcome": "inactive"},
      {"smiles": "CCCCN(CC)C(=O)SCCC", "outcome": "inactive"},
      {"smiles": "COP(=O)(O)OC", "outcome": "inactive"},
      {"smiles": "Cc1cccc(N)c1", "outcome": "inactive"},
      {"smiles": "CC(C)(C)c1ccc(O)cc1", "outcome": "inactive"},
      {"smiles": "Nc1ccc(Sc2ccc(N)cc2)cc1", "outcome": "inactive"},
      {"smiles": "O=C(O)C1C(C(=O)O)C2(Cl)C(Cl)=C(Cl)C1(Cl)C2(Cl)Cl", "note": "(stereo unspecified)", "outcome": "inactive"},
      {"smiles": "Nc1cc2c3c(c1)C(c1ccccc1)=N[C@@H](NC(=O)c1cccnc1)C(=O)N3CC2", "outcome": "inactive"},
      {"smiles": "CCOP(=S)(OCC)SCSCC", "outcome": "inactive"},
      {"smiles": "OCC1CO1", "note": "(stereo unspecified)", "outcome": "inactive"},
      {"smiles": "O=P(OCC(Br)CBr)(OCC(Br)CBr)OCC(Br)CBr", "note": "(stereo unspecified)", "outcome": "inactive"},
      {"smiles": "c1ccc(OP(Oc2ccccc2)Oc2ccccc2)cc1", "outcome": "inactive"},
      {"smiles": "CCOS(=O)(=O)OCC", "outcome": "inactive"},
      {"smiles": "ClC1=C(Cl)C2(Cl)C3C(Cl)C(Cl)CC3C1(Cl)C2(Cl)Cl", "note": "(stereo unspecified)", "outcome": "inactive"},
      {"smiles": "CC(Cl)(Cl)C(=O)O", "outcome": "inactive"},
      {"smiles": "OCC(F)(F)OC(F)(F)C(F)(F)OC(F)(F)CO", "outcome": "inactive"},
      {"smiles": "CCCN(CCC)c1c([N+](=O)[O-])cc(C(C)C)cc1[N+](=O)[O-]", "outcome": "inactive"},
      {"smiles": "C=CC(=O)OCC(CC)(COC(=O)C=C)COC(=O)C=C", "outcome": "inactive"},
      {"smiles": "CC(Cl)CN(C)C", "note": "(stereo unspecified)", "outcome": "inactive"},
      {"smiles": "Oc1ccc(I)cc1", "outcome": "inactive"},
      {"smiles": "N#C/C=C/c1ccccc1", "outcome": "inactive"},
      {"smiles": "CO/N=C(/C(=O)OC)c1ccccc1COc1ccccc1C", "outcome": "inactive"},
      {"smiles": "CC1(C)CN=C(NN=C(/C=C/c2ccc(C(F)(F)F)cc2)/C=C/c2ccc(C(F)(F)F)cc2)NC1", "outcome": "inactive"},
      {"smiles": "O=C(O)C(F)(F)OC(F)(F)C(F)(F)OC(F)(F)C(=O)O", "outcome": "inactive"},
      {"smiles": "[N-]=[N+]=[N-]", "outcome": "inactive"},
      {"smiles": "O=C(O)C=CC(F)(C(F)(F)F)C(F)(F)F", "outcome": "inactive"},
      {"smiles": "CCCCc1ccccc1", "outcome": "inactive"},
      {"smiles": "ClC(Cl)(Cl)c1ccccc1", "outcome": "inactive"},
      {"smiles": "O=[N+]([O-])c1ccccc1", "outcome": "inactive"},
      {"smiles": "CSC(C)(C)C=NO", "outcome": "inactive"}
    ]}
  ]
}
